HCMV inh: blocks human cytomegalovirus replication | activity change, negative = inhibition, % at 57.5 µM | actives 4.5% (n = 410,000) | HFF cells, HCMV-luciferase reporter, 72 h; active compounds read low | AID 1259415; in the data active = activity change below about -60%; inconclusive = no clear call, values can overlap the other calls; inactive = above about -39%
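After 16 h attachment at 37C, HFF cells received test compound and HCMV-luciferase (1 PFU/cell); reporter luminescence read 72 h later, data normalized against buffer-only and known inhibitor Salinomycin.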
Vaccinia Venus: inhibitors of vaccinia virus (Venus reporter); Vaccinia virus Venus reporter expression, fluorescence; Potency, µM (top dose mostly 36.5 µM), inactives show at the top dose activity change, negative = inhibition, most hits filed as inhibitors; actives 0.46% (n = 330,000); AID 720580; calls by dose curve; tested in A549 cells; also: potency is read from the fitted curve at half-maximal effect; nearly all actives have a fitted effect of over 30% in size
MARV entry inh: Marburg virus entry inhibition | Marburg virus pseudotyped entry inhibition, cell reporter | Potency, µM (highest dose often 37.8 µM), without a hit: at the top dose activity change, negative = inhibition, hits mostly inhibitors | actives 1.8% (n = 300,000) | AID 540276; calls by dose curve; tested in HEK293 cells; also: potency is read from the fitted curve at half-maximal effect
FMDV antiviral: antivirals against foot and mouth disease virus; FMDV antiviral cell-based qHTS; Potency, µM (highest dose often 57.9 µM), without a hit: top-dose activity change, negative = inhibition, actives largely listed as inhibitors; actives 1.2% (n = 410,000); AID 1159524; calls by dose curve; tested in HEK293T cells; also: read-out not given here; potency is read from the fitted curve at half-maximal effect; nearly all actives have a fitted effect of over 45% in size
VACV mCherry inh: vaccinia inhibition (mCherry reporter); AID 720579; Potency, µM (doses to about 36.5 µM), for the others: top-dose activity change, negative = inhibition, most hits filed as inhibitors; Vaccinia virus mCherry reporter infection, fluorescence; actives 0.63% (n = 310,000); calls by dose curve; tested in A549 cells; also: potency is read from the fitted curve at half-maximal effect; nearly all actives have a fitted effect of over 35% in size
Lassa entry inh: Lassa virus entry inhibition; Potency, µM (titrated, usually from 37.9 µM), without a hit: at the highest dose activity change, negative = inhibition, hits mostly inhibitors; AID 540256; Lassa virus pseudotype entry inhibition, cell reporter; actives 1.2% (n = 300,000); calls by dose curve; tested in HEK293 cells; also: potency is read from the fitted curve at half-maximal effect; nearly all actives have a fitted effect of over 50% in size
Numbers without * were called inactive; i = inactive; ? = inconclusive; / = not tested or not shown; ! = repeats disagree; [ ] = remark or other dose. A selection: hits, their analogues and other compounds. The true share with any hit is near 6.5%. % is scaled to controls: 0 for no effect and ±100 for the full control effect.

SMILES	HCMV inh	Vaccinia Venus	MARV entry inh	FMDV antiviral	VACV mCherry inh	Lassa entry inh
CC1OC(O[C@@H]2C(O)CC(O[C@@H]3C(O)C[C@@H](OC4CC[C@]5(C)[C@H](CC[C@H]6[C@@H]5CC[C@]5(C)C(C7=CC(=O)OC7)C(O)C[C@@]65O)C4)OC3C)OC2C)CC(O)C1O (stereo partly specified)	/	?	/	-29%	?	/
COc1cc(CC(=O)Nc2cccc(C(F)(F)F)c2)cc(OC)c1OC	-71*	-16%	?	?	-19%	-15%
CCOc1ccc(OCC)c(NS(=O)(=O)c2c(C)[nH]c(=O)[nH]c2=O)c1	0	-8%	/	8%	-8%	-4%[46.1 µM]
Nc1c(-c2cccc(Cl)c2)cnn1-c1cccc(C(F)(F)F)c1	-18	/	19%	-25%	/	7%
Fc1ccc(-n2nnnc2-c2cnc(-c3cccs3)nc2C(F)(F)F)cc1	-86*	/	?	16µM*	/	?
C=CC[n+]1c(-c2ccc(Cl)cc2Cl)csc1Nc1ccc(NC(C)=O)cc1	-94*	-10%	3.2µM*	-29%	?	2.8µM*
O=C(NCCc1ccc(Cl)cc1)c1ccc(CS(=O)Cc2ccccc2Cl)o1 (stereo unspecified)	-66*!	-8%	/	?	-15%	?
O=C(CNC(=O)C1CCCCC1)OCC(=O)c1ccc2c(c1)CCC2	/	-11%	/	/	31%	/
OC(CN1C=CCc2ccccc21)c1ccc(Cl)cc1Cl (stereo unspecified)	/	-15%	/	/	16%	/
CN1CCN2c3ccccc3Cc3ccccc3C2C1 (stereo unspecified)	?	-17%	5.6µM*	-27%	-19%	?
C[C@@H](NC(=O)c1[nH]cnc1C(=O)Nc1cccc(Cl)c1)c1ccccc1	-79*	-25%	/	0%	-3%	/
CCN(CC)C1CCN(C(=O)c2cnn(-c3ncc4c(n3)-c3ccccc3CCC4)c2COC)C1 (stereo unspecified)	/	-1%	/	-1%	-7%	/
CCCCc1c(-c2ccccc2OC)ncn1C1CCCC1	-94*	-13%	/	0%	-12%	/
COc1ccc(/C=N/NC(=O)c2cccnc2)cc1CSc1nc2ccccc2s1	?	-27%	-17%	35µM*	?	-24%
CC(=O)c1c(NC(=O)c2ccccc2)[nH]c(-c2ccccc2)nc1=S	-84*	5%	3%[46.1 µM]	-9%	-8%	-3%[46.1 µM]
CCc1ccc(C(=O)CN(C#N)c2nc(C)cc(C)n2)cc1	?	?	11µM*	-11%	?	?
CCCc1nc2ccc(NC(=O)CC(C)(C)C)cn2n1	50	/	/	/	/	/
CCOC(=O)C1=C(N)Oc2ccc(Br)cc2[C@@H]1[C@@H](C#N)C(=O)OCC	/	/	/	-8%	/	/
COC(=O)C1=C(C)N(Cc2cccc(C(F)(F)F)c2)C(=NCc2ccc3c(c2)OCO3)NC1c1ccc(F)cc1 (stereo unspecified)	-85*	/	/	/	/	/
C/C(=N\NC(=O)c1cc2ccccc2cc1O)c1ccc2c(c1)OCO2	13	-5%	6%	-28%	i	6%
COc1ccc(Cc2nnc(-c3ccccc3)o2)cc1	19	11%	5%[46.1 µM]	15%	-10%	1%[46.1 µM]
O=C(c1cnccn1)N1CCC[C@@]2(CCN(Cc3cc(C(F)(F)F)cc(C(F)(F)F)c3)C2)C1	/	/	/	-5%	/	/
C#CCOC(=O)c1ccccc1C(=O)n1nnc2ccccc21	39	/	15%	22µM*	/	0%
Cc1c(P(=S)(c2ccccc2)c2ccccc2)[n+]2ccccc2n1CCc1ccccc1	-98*	/	/	?	/	/
Cc1[nH]n(-c2ccccc2)c(=O)c1C(=O)c1cccc(F)c1	-36	/	10µM*	-13%	/	?
SMILES	HCMV inh	Vaccinia Venus	MARV entry inh	FMDV antiviral	VACV mCherry inh	Lassa entry inh
Cc1cc(C)cc(Nc2cc(C(=O)NCCCN(C)C3CCCCC3)c3ccccc3n2)c1	-99*	-9%[7.34 µM]	?	?	-8%[7.34 µM]	-27%[46.1 µM]
O=C(O)c1cccc(N/N=C/c2cccnc2)c1	43	-7%	?	13µM*	i	?
Cc1cc2c(n1-c1ccc(C(=O)NCc3ccc(OC(C)C)cc3)cc1)CCCC2	-99*	-27%	/	14%	?	?
NC(=O)CC(NC(=O)Cc1ccc(Br)cc1)c1ccc(N2CCN(c3ccccn3)CC2)c([N+](=O)[O-])c1 (stereo unspecified)	-29	?	/	?	?	/
CCOC(=O)N1CCN(CC(O)COCc2cc(OC)c(OC)c(OC)c2)CC1 (stereo unspecified)	0	-18%	?	-18%	i	-1%
CN(C)CC1CCCCC1OC(=O)c1ccc(Cl)cc1Cl (stereo unspecified)	-61*	/	/	-13%	/	/
COc1cc2c(c(OC)c1OC)-c1ccc(NC(=O)c3ccccc3)c(=O)cc1[C@@H](NC(C)=O)CC2	-88*	-2%	19%[46.1 µM]	-13%	-11%	20%
CCN(CCO)c1nc(SC)nc2c1sc1nc(-c3ccco3)c3c(c12)CCC3	/	-11%	10%	?	-8%	2%
Cc1sc2ncnc(NCc3ccccc3)c2c1C	?	?	-27%	28µM*	/	-23%
COc1ccccc1-c1cc(C(F)(F)F)nc(S(=O)(=O)CCCC(=O)Nc2cc(Br)ccc2O)n1	55	-5%	?	18%	-12%	7%[46.1 µM]
Cn1c(Cl)nc2ccccc21	32	/	2%	0%	/	13%
Cc1c(C(=O)N2CCN(C)CC2)sc2ncnc(NCC3(c4ccccc4)CCOCC3)c12	/	0%	/	-10%	i	/
COc1c(C=O)c2c(c(OC)c1OC)-c1ccc(OC)c(=O)cc1C(NC(C)=O)CC2 (stereo unspecified)	-68*	?	-3%	-6%	?	?
COc1ccc(-c2noc(-c3ccc(N4CCN(C)CC4)c([N+](=O)[O-])c3)n2)cc1OC	-105*	-28%	6%[46.1 µM]	31%	-17%	0%[46.1 µM]
O=C(O)c1ccccc1C(=O)N1CCN(c2cccc(Cl)c2)CC1	-8	-10%	-1%	4%	-4%	15%
O=S(=O)(c1ccc(Br)cc1)c1cnc2ccccc2n1	?	-11%	?	?	?	?
N#CC1=C2N=C(N)c3ccccc3N2C2=C(C(=O)CCC2)C1c1ccc(Cl)cc1 (stereo unspecified)	-91*	-15%	-30%	-22%	-17%	?
COc1cccc(Nc2sc(C(=O)c3ccc4c(c3)OCO4)c(N)c2S(=O)(=O)c2ccccc2)c1	-18	-3%	/	2%	-21%	-30%[46.1 µM]
C/C(=N\NC(=O)Cn1c(C)nc2ccccc21)c1cccs1	-64*	-22%	-21%	?	i	-8%
O=C(NCc1cccnc1)c1ccc(COc2ccccc2Cl)cc1	-73*	/	/	-26%	/	/
Cc1ccc(C)c(-c2cc(C(=O)Nc3sc(C)c(C)c3C(N)=O)c3ccccc3n2)c1	-33	/	?	22µM*	/	?
Cc1cc(C)cc(-n2c(C)cc(C(=O)C(=O)Nc3ccccc3F)c2C)c1	19	-3%	10%[46.1 µM]	16%	-4%	21%[46.1 µM]
COC(=O)Nc1ccc(S(=O)(=O)N2CCC(C(=O)N3CCCC(C)C3)CC2)cc1 (stereo unspecified)	-38	-11%	-2%[46.1 µM]	6%	i	0%[46.1 µM]
CC(C(=O)NC1CCCCCC1)N(c1ccccc1)S(C)(=O)=O (stereo unspecified)	81	0%	8.2µM*	14%	-12%	-2%
COc1ccc(OCC(=O)NNc2c3ccccc3nc3ccccc23)cc1	-75*	?	?	22µM*	-22%	?
COc1ccc(N=C2NC(=O)/C(=C/C=C/c3ccccc3)S2)cc1	-40	-12%	-9%	-1%	-17%	1µM*
CN1\C(=C/C=C/C=C/C=[N+](C)C)C(C)(C)c2ccccc21	2	/	?	16µM*	/	?
